Results published in the supplement of paper PMC6555819.

Tests used:
Assay in all cases: PBM binding z-score (relative to random genomic background probes); higher = stronger binding; sequences stand for … in GC…GCGATTGACAGCGTAGAATGAAGG
[1] = tested on: PPARg:RXRa DBDmut IVT, anti-RXR (DBD mutation: RXRa K156A/R161A, NR concentration 270 nM, RXRa partner concentration 90 nM)
Summary of the method: (§1)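 Binding z-scores were set against random background probes. The data came from custom Agilent 4×180K protein-binding microarrays carrying double-stranded probes with 34-nt variable regions, incubated 1 h with ligand-free nuclear receptor dimers. Partner-specific antibodies detected binding, and scanned fluorescence was regression-normalized.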

[2] = tested on: PPARg:RXRa IVT, anti-PPARg (NR concentration 270 nM, RXRa partner concentration 90 nM)
Summary of the method: as §1

[3] = tested on: PPARg DBDmut:RXRa IVT, anti-PPARg (DBD mutation: PPARg1 K132A/R137A, NR concentration 270 nM, RXRa partner concentration 90 nM)
Summary of the method: as §1

[4] = tested on: PPARg DBDmut IVT, anti-PPARg (DBD mutation: PPARg1 K132A/R137A, NR concentration 270 nM)
Summary of the method: as §1

[5] = tested on: PPARg homodimer (NR concentration 180 nM)
Summary of the method: as §1

[6] = tested on: PXR:RXRa (NR concentration 270 nM, RXRa partner concentration 90 nM)
Summary of the method: as §1

[7] = tested on: PXR homodimer (NR concentration 270 nM)
Summary of the method: as §1

[8] = tested on: RARa:RXR (NR concentration 270 nM, RXRa partner concentration 90 nM)
Summary of the method: as §1

[9] = tested on: RARa homodimer (NR concentration 270 nM)
Summary of the method: as §1

[10] = tested on: RARb:RXRa (NR concentration 270 nM, RXRa partner concentration 90 nM)
Summary of the method: as §1

| Sequence | PBM binding z-score [1] | PBM binding z-score [2] | PBM binding z-score [3] | PBM binding z-score [4] | PBM binding z-score [5] | PBM binding z-score [6] | PBM binding z-score [7] | PBM binding z-score [8] | PBM binding z-score [9] | PBM binding z-score [10] |
| --- | --- | --- | --- | --- | --- | --- | --- | --- | --- | --- |
| ATCACTAGGTAACAAGTTCAGTGAAAGAGAGGAC | 5 | 4.3 | 1.27 | 0.914 | 1.31 | 1.95 | 2.35 | 0.935 | 1.41 | 1.8 |
| CAAACTAGGTCACCGGAAGGTCTAAGTCCGCATG | 8.57 | 9.1 | 1.59 | 1.51 | 2.47 | 2.44 | 0.0604 | 3.02 | 0.862 | 4.37 |
| TTACCAAGGTGAAAGGTCTTTGATGCACGCCTTG | 2.19 | 4.37 | 0.282 | 0.356 | 1.16 | 1.19 | -0.419 | 1.96 | 0.0646 | 1.96 |
| CCTCGGAGGACAACAGGAGGTCAGAGCGGCCAGA | 0.0202 | 0.396 | -0.758 | -1.19 | 1.8 | 2.31 | 0.892 | 2.47 | 0.103 | 3 |
| CCTCGGAGGACAGAAGGACAGAGCTGTCCGCTTT | -0.418 | -0.913 | -0.956 | -1.82 | -0.605 | -0.689 | -0.621 | -0.66 | -0.614 | 0.716 |
| AGAATGAGGTTATGATCAGGGAAACAGAATACAT | 1.69 | 2.07 | 1.68 | 0.713 | 0.605 | 1.02 | 0.186 | 1.6 | 0.566 | 1.42 |
| CGTCCAAGGTCATAGGAGGTCAGTGGAGACAGAT | 3.31 | 4.65 | 1.06 | -0.0581 | 7.55 | 6.94 | 6.61 | 5.94 | 4.42 | 5.39 |
| GCAGACAGGTGAAACGCAGGTACCTCAGGGTGGC | 0.673 | 0.204 | -1.1 | -1.9 | -1.33 | -0.784 | -0.782 | -0.474 | -1.48 | 0.346 |
| TCTATTAGTTGATTAGGGCTACCGAAACAGCGGA | 1.71 | 0.487 | 0.367 | 0.888 | 1.29 | 0.181 | 0.128 | 0.22 | 0.748 | 0.309 |
| CCTAGCAGGCCAATCTGGCTCACTCAAGGCTTGA | 1.35 | 0.117 | -2.07 | -1.06 | -0.294 | -0.913 | -1.16 | -0.795 | -0.522 | -0.16 |
| ATCGAAAGGTCGTAAGGTGAGTATACAGAAAGGC | 0.287 | 2.13 | 1.43 | 1.06 | 2.31 | 2.96 | 0.735 | 4.21 | 0.848 | 3.72 |
| GTACCAAGGTGAATAGGTCGTTGACGAGTAGGCG | 1.8 | 2.86 | 0.144 | -0.0212 | 1.04 | 0.88 | 0.00593 | 1.93 | -0.182 | 2.23 |
| ATATGTAGGTTACATCCGGCTCATTCAGGCTATG | 7.66 | 6.94 | 2.85 | 2.21 | 0.844 | 0.18 | 0.0469 | 0.506 | 0.258 | 1.07 |
| AGAACGGGGGCACGCTGAGTTGATAGCAGAGTAG | 4.63 | 6.15 | 9.13 | 9.69 | 2.35 | 3.72 | 1.03 | 2.98 | 0.451 | 3.1 |
| CGGCCAAGGTCAATGCTAGGTCAGTGAAAGCATT | 3.06 | 3.69 | -0.404 | -1.18 | 4.15 | 4.73 | 0.802 | 5.67 | 0.406 | 5.24 |
| GCTAGCAGGTCATTTGGGTCACTCAATGACGGGC | 3.89 | 4.84 | 0.133 | -0.577 | 1.31 | 3.98 | 4.92 | 3.92 | 0.247 | 3.94 |
| CTACCAAGGTGAACAAGGTGGTTGATTACTATTC | 2.63 | 2.27 | 0.24 | -0.57 | 0.187 | 0.111 | 0.0854 | 0.44 | 0.0119 | 1.43 |
| ATCTCTAGGTAACGAAGTTCAGTGAATGCCGAAC | 3.22 | 2.82 | 0.456 | 0.901 | 0.161 | 1.14 | 0.916 | 0.507 | 0.64 | 1.14 |
| GAAACAGGGTCAAGGCCAGAGTACGCGTATTGAT | 4.14 | 5.29 | 1.43 | 1.01 | 2.18 | 4.41 | 0.162 | 4.58 | 0.267 | 4.73 |

| Sequence | PBM binding z-score [1] | PBM binding z-score [2] | PBM binding z-score [3] | PBM binding z-score [4] | PBM binding z-score [5] | PBM binding z-score [6] | PBM binding z-score [7] | PBM binding z-score [8] | PBM binding z-score [9] | PBM binding z-score [10] |
| --- | --- | --- | --- | --- | --- | --- | --- | --- | --- | --- |
| TCTTGTAGATCAACGGGAGGTTAAGAAAGATCGA | 2.28 | 0.974 | 0.226 | -0.0514 | 0.14 | 0.94 | 0.02 | 1.14 | 0.281 | 0.648 |
| TAGCCTAGGTCATGCGGGCTAGTATAGTGTCGGC | 1.62 | 2.81 | -0.158 | -0.27 | 0.331 | 1.07 | -0.632 | 1.97 | -0.868 | 3.86 |
| ATCTCTAGCTAAAGATAGTTCAGTGAATGCAAAT | -0.205 | -0.237 | 1 | 0.169 | 0.538 | 0.463 | 0.542 | 0.855 | 0.543 | 0.329 |
| GGAACGAGTGCAAAGTTGATAGCATCTGTCGACG | -0.204 | 0.102 | -0.12 | 0.22 | -0.16 | 0.715 | 0.211 | 0.728 | -0.6 | 0.396 |
| ATCTCTAGGTAAAGATCAGTGAAAGATCGATAGA | 1.79 | 1.45 | 0.659 | 1.08 | 0.78 | -0.0968 | 0.169 | 0.174 | 0.687 | 0.0569 |
| ATATGTAGGTTACATCCGGGGCATTCAGGCTATG | 7.46 | 7.35 | 2.05 | 1.15 | 0.96 | 1.14 | 0.659 | 0.992 | 0.476 | 1.26 |
| ATCCCTAGGTAAGACTCAGTTCAGTGAAGAACGC | 0.0897 | -0.242 | -0.265 | 0.674 | 0.578 | 1.06 | 1.32 | 0.256 | 0.532 | 0.244 |
| CAAACTACGTCAAGAGGTCAAAGTCCGCTTCCCG | 1.03 | 2.44 | 1.05 | 0.608 | 3.36 | 5.8 | 3.22 | 6.09 | 1.56 | 4.01 |
| ATATGTAGGTTATCGGGTGATTCAGTTTGCGCAT | 7.59 | 7.22 | 2.9 | 2.24 | 1.51 | 1.07 | 1.12 | 0.995 | 1.96 | 1.15 |
| CGACCAAGGTCAAGGTCAGTGAAAGAGACTCGAA | 3.29 | 4.75 | 0.143 | -0.162 | 3.87 | 4.59 | 0.777 | 4.89 | 1.42 | 5.78 |
| AGAATGAGGCTATACGTAGATCAGGGAAGAAAGT | 1.49 | 0.333 | 0.633 | 0.637 | -0.215 | -0.274 | -0.0563 | -0.0968 | -0.0794 | 0.153 |
| GCATATAGGTAATACAAAGTGAAAGTCCGATTGT | 4.28 | 2.73 | 0.942 | 1.36 | -0.267 | -0.28 | -0.0675 | -0.178 | 0.391 | -0.152 |
| ACTCAGAGGACAAAGGTCAGAGCTACGCCAGTGA | 1.49 | 3.79 | -0.0394 | -0.208 | 3.47 | 4.07 | 0.501 | 5.53 | 1.81 | 4.71 |
| TCTTGTAGATCAAAGGTTAAGAAAGCCGAAGCCT | 2.11 | 3.55 | 0.0229 | 0.863 | 1.18 | 2.02 | -0.0145 | 3.24 | 0.581 | 1.85 |
| GATACAGGTTCAGCTAGAGGCCAGAGTATGGAAA | -0.632 | -0.397 | -0.984 | -1 | 0.61 | 1.19 | -0.0373 | 1.64 | 0.321 | 1.35 |
| CGTCAAAGTTCAAGGGAACGTAACAGAAAGCAGC | 0.445 | 1.36 | 0.481 | 1.2 | 2.69 | 3.89 | 2.32 | 3.09 | 1.28 | 5.11 |
| AGTCAGAGTTCAGGACGAGGTAACGTAAAGCACG | -0.749 | 0.676 | 0.355 | -0.341 | 1.36 | 3.45 | 1.88 | 2.67 | 0.511 | 3.62 |
| TGTCAAAGTTCAAAGGTAATGTAAGTATCCACAC | 0.141 | 4.47 | 1.92 | 1.26 | 3.02 | 5.65 | 3.61 | 5.92 | 1.41 | 4.94 |
| ATCTCTAGGTAAAGATTGTTCAGTGAATGCAAAT | 2.3 | 1.85 | 0.903 | 0.841 | 0.219 | 0.132 | 0.182 | 0.436 | 1.35 | 0.105 |
